# In all, about 69,000 compounds went through this assay and about 8,600 (12%) showed an effect of 50% or more. The sample as a whole holds a higher share of strong results than the screen did.
# Test system: Plasmodium berghei
# Test: Screen against P. berghei liver stage (PbLuc), transformed with Luciferase, at 10uM
# Assay type: functional, HepG2
# Details: tested at 10 uM
row,Structure (SMILES),INHIBITION
1,CCC(CC)n1ncc(C(=O)NS(=O)(=O)c2ccsc2)c1C,38.4%
2,O=C(c1c[nH]cn1)N1CCC(F)(F)C2(CCN(c3cnccn3)C2)C1 (configuration not stated),52.3%
3,CC(C)c1ccc(CNC(C)c2ccc(S(C)(=O)=O)cc2)cc1 (configuration not stated),6.39%
4,CC[C@@H](Cn1ncc2ccccc2c1=O)NC(=O)c1ccco1,34.1%
5,CSC(C)C(=O)NCCC(=O)N1CCN(c2ccccn2)CC1 (configuration not stated),39.2%
6,COCCNc1ccccc1CNC(=O)NCc1nc(C)c(C)s1,72%
7,CCc1noc(Cn2c(=O)c3c(C(F)(F)F)cc(C)nc3n2C)n1,-7.93%
8,CSCC(=O)Nc1cccc(Oc2ccccn2)c1,-9.93%
9,Cc1noc(C)c1CC(=O)NCC(C)N1CCOCC1 (configuration not stated),46.1%
10,O=C(CN1CCOCC1CC(=O)c1ccco1)NCc1ccccn1 (configuration not stated),54.3%
11,CCSCc1ccc(C(=O)N2CCCN(CC(N)=O)CC2)cc1,-40.5%
12,COCCNC(=O)NC(=O)CNc1c(F)cccc1N1CCCC1,-32.5%
13,CCc1n[nH]c(C2CN(C(=O)c3nc(C)n4ccccc34)CCO2)n1 (configuration not stated),17.8%
14,Cc1ncsc1CN1C[C@@H]2COC[C@]2(CNC(=O)c2ccco2)C1,14.8%
15,Cn1ccc(C(=O)N2CCCC(Cc3cccc4cccnc34)C2)n1 (configuration not stated),-0.371%
16,O=C(CN1CCC(c2cc(=O)n3c(n2)CCCCC3)C1)N1CCCCC1 (configuration not stated),1.5%
17,Cc1nc(CN2CCOCC3(CCCN(c4cnccn4)C3)C2)cs1 (configuration not stated),15.4%
18,CCOc1cccc(C(=O)N2CCCn3nc(CCC(=O)O)cc3C2)c1,-19%
19,CCc1cc(N2CCC(NC(=O)CCC3CCCO3)CC2)ncn1 (configuration not stated),37.6%
20,NC(=O)C1CCN(C(=O)NC2CCN(CC3CCCC3)C2)CC1 (configuration not stated),7.83%
21,O=C(NC1CCN(c2ncccn2)CC1)c1cccc(-n2ccnc2)c1,-2.94%
22,CCOCCCNC(=O)N(C)Cc1ccc(SC)c(OC)c1,12.6%

row,Structure (SMILES),INHIBITION
1,COCCCSc1ccc(NCc2scnc2C)cc1,95.4%
2,NC(=O)CN1CCc2c(Br)ccc(F)c2C1,-15%
3,CCOc1cccc(C2CC(=O)NCc3nc(N4CCCC4)sc32)c1 (configuration not stated),56.5%
4,COc1ccccc1N1CCN(C(=O)Cn2nc(C)c(Cl)c2C)CC1,-29.2%
5,O=C(NCC1(N2CCOCC2)CCSC1)Nc1ccncc1 (configuration not stated),18.6%
6,CCCc1cc(CN(C)C2CSCCSC2)n[nH]1,51.1%
7,Oc1cc(CC2COCCN(CC3(O)CCOCC3)C2)ncn1 (configuration not stated),6.26%
8,O=C(c1ccoc1)N1CCC2(CCCN(c3ncc(F)cn3)C2)C1 (configuration not stated),53%
9,CCCn1ncc(C(=O)NC(C)c2c(C)nn(CC)c2C)c1C (configuration not stated),9.05%
10,Cc1ccc(OC2(C(=O)NC(C)c3csc(C)n3)CCNCC2)cc1 (configuration not stated),41.2%
11,Cn1cc(CN2CCC(c3[nH]ncc3S(C)(=O)=O)C2)cn1 (configuration not stated),8.53%
12,CC(C)n1cnnc1C1CCCN(S(=O)(=O)CCCC#N)C1 (configuration not stated),48.3%
13,CC(C)SCC(=O)N1CCCn2nc(C(=O)Nc3ccccc3)cc2C1,-59.9%
14,CC(C)c1cc(C(=O)N2CCc3ccccc3C2C(=O)O)n(C)n1 (configuration not stated),66.3%
15,CN(C)c1nccc(N2CCO[C@H]3CN(Cc4ccco4)C[C@H]32)n1,-23.4%
16,OCc1cn([C@@H]2c3ccccc3C3(CCNCC3)[C@H]2O)nn1,-76.9%
17,COCCOCC(=O)Nc1ccc(C)cc1F,-29.2%
18,CC(C)c1nc(C2CCCN2Cc2ccno2)no1 (configuration not stated),17%
19,O=C(NCCn1cccc1)C1CCCOC1 (configuration not stated),39.8%
20,O=C(c1ccoc1)N1CC[C@@H]2O[C@@H](COCc3ccccn3)CC[C@@H]21,53.2%
21,COc1ccc(OC)c(C(C)NS(=O)(=O)c2cnn(C)c2)c1 (configuration not stated),11.2%
22,Cc1cnc(CN(C)C2CCN(Cc3nc4ccccc4s3)C2)o1 (configuration not stated),15.3%

row,Structure (SMILES),INHIBITION
1,COCCNC(=O)[C@H]1C[C@@H]2CCN(Cc3ccoc3)C[C@H]2O1,30.1%
2,Cc1cc(-c2ccccc2C(=O)O)nc(C2CCCN(C)C2)n1 (configuration not stated),30.8%
3,CC(C)(C)c1ccn(C2(C(=O)O)CCN(c3ccnc(N)n3)CC2)n1,34.5%
4,CN(C)Cc1ccccc1CN(C)c1ncnc2[nH]ccc12,52.2%
5,N#Cc1cccn(CCOc2ccc(Cl)cc2)c1=O,77.2%
6,Cc1nnc(NCC2(c3ccc(Cl)cc3Cl)CCOCC2)c(C#N)c1C,52.9%
7,Cc1nnc2n1CCN(Cc1nc(-c3ccoc3)no1)C2,-16.75%
8,Cc1cc(N2CCC(N(C)C(=O)c3cccs3)CC2)nc(C)n1,22%
9,CS(=O)(=O)NCc1cncc2c1CCN(C(=O)c1ccccn1)C2,16.4%
10,CC(C)c1ccc(CNC(C)c2ccc(S(=O)(=O)N(C)C)cc2)cc1 (configuration not stated),52.3%
11,CCC[C@H]1CN(Cc2cc(C#N)n(C)c2C)C[C@@H]1N(C)C,73.6%
12,COCc1ncc(CN(Cc2ccncc2)Cc2ccc(C)s2)cn1,61.9%
13,Cc1cccc(CO[C@@H]2CC[C@H]3[C@H]2OCCN3Cc2cc(C)on2)n1,-46.8%
14,Cc1cc(CNc2nccc(N)n2)c2[nH]c(C)c(C)c2c1,66.9%
15,CS(=O)(=O)N1CCC(Nc2ccc(C#N)c(C(F)(F)F)c2)CC1,-11.7%
16,CC(C)n1nc2c(cc1=O)CN(CCCN1CCCC1=O)CC2,11.9%
17,CC(=O)N1CCCN(C(=O)c2cnn(-c3ccccc3Cl)c2)CC1,47%
18,CCOCc1ccccc1NC(=O)NCC(C)(O)c1cccs1 (configuration not stated),0.734%
19,Cc1nn(CC(C)C)c(N(C)C)c1CNCCS(C)(=O)=O,26.4%
20,CN(CC1CC1)c1ccc2ccc(C(=O)NCCc3ccccc3)cn12,38.3%
21,COCCn1cc2c(n1)C(CNCc1cccc(OC)c1)OCC2 (configuration not stated),17.4%
22,c1ccc2c(c1)N(CC1CCOC1)CC21CCN(c2cnccn2)CC1 (configuration not stated),84.7%

row,Structure (SMILES),INHIBITION
1,Cc1nsc(C(=O)NCCc2ccc(F)cc2)n1,-10.6%
2,Cc1cc(C(=O)NC2CCCOc3cc(Cl)ccc32)n(C)n1 (configuration not stated),43.6%
3,CC1COCCN1C(=O)COc1ccc(Oc2ccccn2)cc1 (configuration not stated),8.99%
4,CCc1nc2c(s1)C(N(C)C(=O)c1cc[nH]n1)CCC2 (configuration not stated),28.6%
5,CN(C)S(=O)(=O)N1CCN(c2ccnc(N3CCCCC3)n2)CC1,43.1%
6,CN(C)C(=O)N1C[C@H]2CC[C@@H](C1)N(Cc1nnc(-c3ccco3)o1)C2,11.6%
7,Cc1nc2c(c(NC(C)C)n1)CCN(C(=O)CCO)CC2,46.6%
8,O=C(c1cnccn1)N1CCCC2(CCN(Cc3ccsc3)CC2)C1,-67.6%
9,CN(C)C(=O)CCC[S+]([O-])Cc1ccc(Cl)c(Cl)c1 (configuration not stated),57.3%
10,Cc1cc(NC(C)Cn2cccn2)n2nccc2n1 (configuration not stated),33%
11,CC(=O)N1CCN(C(=O)Nc2ccccc2Cl)[C@H]2CS(=O)(=O)C[C@H]21,72%
12,COCCNc1cc(C2CCCNC2)ccn1 (configuration not stated),-14.775%
13,O=C(NCCn1nc2ccccn2c1=O)c1scnc1Cl,17.02%
14,CN(CC(=O)N1CCCCC1c1nccs1)C1CC1 (configuration not stated),13.6%
15,CN1CCN(S(=O)(=O)c2cccc(S(=O)(=O)C3CCS(=O)(=O)C3)c2)CC1 (configuration not stated),46.7%
16,COc1c(CNC2CCOc3ccccc32)c(C(C)C)nn1C (configuration not stated),47.1%
17,CCN1CC(CN(C)Cc2nc(-c3ccc(F)cc3)oc2C)CC1=O (configuration not stated),34.2%
18,Cc1nc2[nH]cnc(NCCN3CCCC3)c-2n1,29.7%
19,O=C([C@H]1COC[C@H]2CN(CC3CCC3)C[C@H]21)N1CCOCC1,24.6%
20,O=C(c1cccs1)N1CC[C@@H](N2CCOCC2)[C@@H]1Cc1ccccc1,19.4%
21,CCOC(=O)N1CC(=O)N(Cc2cccc(OC)c2OC)CC(O)C1 (configuration not stated),0.284%
22,OCc1csc(N2CCCC(CO)(Cc3cccc(Cl)c3)C2)n1 (configuration not stated),-14.9%

row,Structure (SMILES),INHIBITION
1,CCOc1ccc(C(=O)NCc2ccnc(N3CCN(C)CC3)c2)cn1,14%
2,O=C1N(c2cccnc2)CCC12CCCN(Cc1cccnc1)C2 (configuration not stated),-52.3%
3,Cc1nc(=O)c2ccccc2n1C1=CCN(CC(=O)NC(C)C)CC1,23.9%
4,CCc1nn(C)c(Cl)c1CN1CCC(Cc2nncn2C)CC1,-7.25%
5,CC(=O)c1cc(C(=O)N2CCC3(CC2)Nc2ccccc2NC3=O)cs1,20.3%
6,COc1ncccc1-c1ncccc1NC(=O)C(C)C,24.3%
7,CCCc1noc(C2CCCCN2C(=O)C2CCCC2)n1 (configuration not stated),-11.7%
8,Cn1c(C2CC2)nc2c1CCN(Cc1nc(Cc3ccccc3)no1)C2,34.7%
9,O=C(N1CCCCC1)N1CCN(c2ccc(Cl)nn2)C(=O)C1,30%
10,Cc1nc2c(c(C)c1CC(=O)Nc1ccnn1C(C)C)c(=O)[nH]n2C,-1.33%
11,CN(C)c1ccc(C(=O)N2CCCC2c2noc(C3CC3)n2)nn1 (configuration not stated),3.263%
12,Cc1ccc(CN2CC[C@H]3[C@@H]2CCC(=O)N3CCN2CCCC2)s1,32.4%
13,CCn1nc(C)c(-c2cncn2CCN(C)C2CCCC2)c1C,27.6%
14,O=C([C@H]1CC[C@@H]2[C@@H](CCN2C2CCCC2)O1)N1CCOCC1,-3.26%
15,COc1ccc(C(=O)NS(=O)(=O)c2cncc(Br)c2)cc1,-2.48%
16,CC(C)[C@H](N)c1nnc(SCC(=O)Nc2ccc(Br)cc2)o1,25.3%
17,COc1cccc([C@@H]2CCN(Cc3ccc4ccccc4n3)C[C@H]2O)c1,-18.4%
18,COc1cc2nc(NCCNS(C)(=O)=O)cc(C)c2cc1OC,50.3%
19,O=C(CC1CCN(c2ncnc3ccccc23)CC1)N1CCCC1,53.2%

# From ChEMBL document CHEMBL4513216, “Probing the Open Global Health Chemical Diversity Library for Multistage-Active Starting Points for Next-Generation Antimalarials” (ACS Infect Dis, 2020)
